For 13 molecules, z-score and composite z-score results are on record in PubChem BioAssay.

Experiment [1] can be described thus: resazurin metabolic signal in HepG2 cells – cell-based, resazurin fluorescence, 24 h, PK04 Diversity Set, profiling panel (AID 1172). Further: test concentration not given here. The settings on record: HepG2 viability, higher = more signal. Background: Resazurin is reduced to fluorescent resorufin, in cell work by metabolically active cells.
The nature of experiment [2]: budding yeast growth changes without added modifier – OD600, strain BY4716, 24 h, basal condition, primary screen (AID 1173). The note with it: S. cerevisiae BY4716 growth, OD600, 24 h; higher = more signal, called active from +8 up or from −8 down.
Experiment [3] can be described thus: viability profiling in MM1S myeloma cells – cell-based, resazurin fluorescence, basal, 24 h, PK04 Diversity Set, profiling panel (AID 1174).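 Further: MM1S multiple myeloma cell line; test concentration not given here.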 The note with it: higher = more signal, called active from +8 up or from −8 down.
In experiment [4] the target is Dihydroorotate dehydrogenase (quinone), mitochondrial (Plasmodium falciparum (isolate 3D7)) (UniProt Q08210). Briefly: inhibition of P. falciparum DHODH – biochemical, C-terminal His tag, absorbance 600 nm, primary screen (AID 1175).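 Further: recombinant parasite enzyme with a five histidine tag at its C terminus; test concentration not given here.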 The note with it: PfDHODH enzyme, DCIP absorbance 600 nm; higher = more signal, called active from +8 up or from −8 down.
A short description of experiment [5]: inhibition of PAO1 biofilm formation – strain PAO1, LB-PBS medium, absorbance 600 nm, primary screen (AID 1176). Further: test concentration not given here. The settings on record: P. aeruginosa PAO1 growth/biofilm, A600, 12 h; higher = more signal.
Experiment [6] in a line: growth modulation of vineyard yeast isolate – strain RM11-1a, OD600, basal, 24 h, primary screen (AID 1177).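 Further: cultures grown under basal conditions with no added stressor; test concentration not given here.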 The note with it: S. cerevisiae RM11-1a growth, OD600, 24 h; higher = more signal, called active from +8 up or from −8 down.
Experiment [7] is described as follows: growth of efflux-deficient E. coli DRC39 – strain DRC39, OD650, 24 h, E. coli filamentation inducers, primary screen (AID 1178).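 Further: growth measured as culture turbidity by optical density at 650 nm; test concentration not given here.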 The settings on record: E. coli DRC39 acrAB, higher = more signal, called active from +8 up or from −8 down.
A short description of experiment [8]: growth of efflux-deficient E. coli DRC39 – strain DRC39, OD650, 48 h, E. coli filamentation inducers, primary screen (AID 1179).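 Further: screen aims at cell division blockers that make cells filament.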 The note with it: E. coli DRC39 delta-acrAB growth, higher = more signal, called active from +8 up or from −8 down.
A short description of experiment [9]: viability profiling in RPMI8226 myeloma cells – cell-based, resazurin fluorescence, basal, 24 h, PK04 Diversity Set, profiling panel (AID 1180).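 Further: RPMI8826 multiple myeloma cell line at 5000 cells per well; test concentration not given here.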 The settings on record: higher = more signal.
In experiment [10] the target is E3 ubiquitin-protein ligase XIAP (Homo sapiens) (UniProt P98170). The experiment is described as follows: small molecules binding XIAP protein – biophysical, small-molecule microarray, fluorescence 635 nm, primary screen (AID 1181).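 Further: score merges 667 nm emission and signal to noise over triplicate slides.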 The note with it: higher = more signal.

Molecules are shown by their SMILES. Active and inactive are the calls of the source. Unless noted, how the calls were made is not given here.

Chain of E3 ubiquitin-protein ligase XIAP (Homo sapiens) (P98170 whole entry, looked up): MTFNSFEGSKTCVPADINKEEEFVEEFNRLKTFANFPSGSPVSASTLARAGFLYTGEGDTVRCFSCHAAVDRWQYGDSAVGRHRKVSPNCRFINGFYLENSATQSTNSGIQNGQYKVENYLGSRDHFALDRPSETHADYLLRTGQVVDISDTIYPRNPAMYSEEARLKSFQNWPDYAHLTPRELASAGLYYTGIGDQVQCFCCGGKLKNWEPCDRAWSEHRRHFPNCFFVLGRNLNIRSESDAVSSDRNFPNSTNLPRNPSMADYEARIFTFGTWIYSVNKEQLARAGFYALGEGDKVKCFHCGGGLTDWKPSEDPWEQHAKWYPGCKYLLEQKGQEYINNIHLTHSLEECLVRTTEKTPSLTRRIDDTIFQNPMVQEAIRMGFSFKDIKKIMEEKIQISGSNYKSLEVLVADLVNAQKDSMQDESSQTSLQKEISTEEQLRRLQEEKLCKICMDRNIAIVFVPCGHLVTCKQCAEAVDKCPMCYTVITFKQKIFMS
Chain of Dihydroorotate dehydrogenase (quinone), mitochondrial (Plasmodium falciparum (isolate 3D7)) (Q08210 whole entry, looked up): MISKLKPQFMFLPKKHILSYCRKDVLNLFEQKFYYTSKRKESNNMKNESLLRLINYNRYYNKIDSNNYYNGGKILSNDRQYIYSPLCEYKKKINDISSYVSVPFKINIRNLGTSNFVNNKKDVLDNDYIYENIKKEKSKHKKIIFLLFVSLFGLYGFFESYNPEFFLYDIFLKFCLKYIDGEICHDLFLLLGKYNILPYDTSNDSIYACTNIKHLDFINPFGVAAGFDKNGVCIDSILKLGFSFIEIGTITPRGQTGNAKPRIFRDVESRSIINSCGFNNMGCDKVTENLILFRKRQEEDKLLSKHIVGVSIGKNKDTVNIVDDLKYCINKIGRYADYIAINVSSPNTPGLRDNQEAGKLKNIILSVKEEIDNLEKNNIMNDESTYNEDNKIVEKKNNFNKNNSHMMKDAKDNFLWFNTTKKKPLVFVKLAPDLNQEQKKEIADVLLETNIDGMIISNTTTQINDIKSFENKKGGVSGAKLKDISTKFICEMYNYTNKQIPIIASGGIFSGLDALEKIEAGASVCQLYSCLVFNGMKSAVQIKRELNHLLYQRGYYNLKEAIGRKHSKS

On to `COC(=O)C1=C(C)[C@@H](O)[C@@H](C)[C@H](c2c(OC)c(OC)c(C)c(OC)c2OC)O1`, for which the z-score is -0.359 in experiment [1]; -0.195 (inactive) in experiment [2]; -0.46 (inactive) in [3]; 0.368 (inactive) in experiment [5]; 0.0467 (inactive) in [6]; 0.0595 (inactive) in experiment [7]. The figures for the z-score in experiment [8] and in [9] were -0.0569 (inactive) and -0.529, respectively. Also, the composite z-score in experiment [4] was -0.218 (inactive); in experiment [10], 0.0101.

`CC(=O)C[C@H](O)[C@@H](NC(=O)OC(C)(C)C)C(C)C`: the z-score in [1] was -0.519; in experiment [2], -1.33 (inactive); in [3] it was 0.481 (inactive); in experiment [5], 0.0494 (inactive); in experiment [6] it was -0.407 (inactive); in experiment [7] it was -1.86 (inactive). Further, the z-score is -1.1 (inactive) in experiment [8] and -0.228 in [9]. For the same molecule, the results for the composite z-score in experiment [4] and in experiment [10] were -3.13 (inactive) and -0.195, respectively.

Take `CCc1cc2c(nc1CC)CCN(CCC(C)=NOC[C@@H](O)[C@H]1O[C@@H]3OC(C)(C)O[C@@H]3[C@H]1O)C2`: the z-score is -0.595 in experiment [1]; 0.0824 (inactive) in experiment [2]; -0.244 (inactive) in experiment [3]; 0.535 (inactive) in experiment [5]; -0.752 (inactive) in experiment [6]; 0.548 (inactive) in [7]. Besides, the results for the z-score in experiment [8] and in experiment [9] were -0.953 (inactive) and -0.269, respectively. The composite z-score was -0.439 (inactive) in experiment [4] and -0.365 in [10].

As for `CC(CCC(=O)OC[C@H]1O[C@H](C#Cc2ccccc2)C=C[C@@H]1Oc1ccc(C)cc1)=NOC[C@@H](O)COCc1ccco1`, the z-score in experiment [1] is -0.501; in experiment [2] it was 0.384 (inactive); in experiment [3], -1.39 (inactive); in experiment [5], 0.277 (inactive); in experiment [6], -0.0703 (inactive); in experiment [7] it was 0.564 (inactive). Besides, the z-score in [8] is 0.895 (inactive); in experiment [9], 0.131. Also, the composite z-score was -1.24 (inactive) in experiment [4] and -0.0454 in [10].

As to `O=C1C2C=CC(C(O)c3ccc([N+](=O)[O-])cc3)N(Nc3ccc([N+](=O)[O-])cc3)C2C(=O)N1c1ccccc1` (stereo not given), the z-score is -0.686 in [1]; 1.61 (inactive) in experiment [2]; -0.858 (inactive) in experiment [3]; 1.64 (inactive) in experiment [5]; 1.44 (inactive) in [6]; -1.3 (inactive) in experiment [7]. The values for the z-score in experiment [8] and in [9] were -1.09 (inactive) and -0.823, respectively. In addition, the figures for the composite z-score in experiment [4] and in [10] were 1.2 (inactive) and 0.23, respectively.

In the case of `COCCCNC(=O)[C@]1(CCC(=O)OC(C)(C)C)N=C(c2ccc(OCCCO)cc2)O[C@@H]1c1ccccc1N=[N+]=[N-]`, the z-score in [1] is 1.18; in experiment [2], -0.334 (inactive); in [3] it was -0.637 (inactive); in experiment [5], 0.149 (inactive); in [6], 0.149 (inactive); in experiment [7], 0.615 (inactive). The z-score was 0.0528 (inactive) in experiment [8] and -0.128 in experiment [9]. Further, the composite z-score in experiment [4] is 0.08 (inactive); in experiment [10], 0.121.

`O=C(NN=C1C[C@@H](O)[C@@H](O)[C@@H]2[C@@H]3C(=O)N(c4ccc(F)cc4F)C(=O)[C@@H]3CC[C@@H]12)OCc1ccccc1`: the z-score in experiment [1] is 0.801; in [2] it was 0.207 (inactive); in experiment [3], 0.442 (inactive); in experiment [5] it was -1.09 (inactive); in [6], 1.01 (inactive); in [7] it was 0.502 (inactive). Besides, the z-score was 0.873 (inactive) in experiment [8] and 0.508 in experiment [9]. Moreover, the composite z-score in experiment [4] is -0.192 (inactive); in [10], -0.27.

Regarding `CCOC(=O)[C@H](Cc1ccccc1)NC(=O)CCC1CC(OC(=O)NCCc2ccc(F)cc2)CC2(CCCC(COC(=O)NCC(c3ccccc3)c3ccccc3)O2)O1` (stereo not given in full), the z-score in [1] is 0.506; in [2] it was 0.167 (inactive); in [3], -0.874 (inactive); in experiment [5], 0.0494 (inactive); in experiment [6] it was 0.509 (inactive); in experiment [7], 0.565 (inactive). The z-score was -0.563 (inactive) in [8] and 0.489 in [9]. For the same molecule, the composite z-score in [4] is -0.219 (inactive); in [10], -0.161.

Turning to `COC(=O)[C@@]1(Cc2ccc(OC)cc2)[C@H]2c3cc(C(=O)N4CCCC4)n(Cc4cc(F)c(F)c(F)c4)c3C[C@H]2CN1C(=O)c1ccccc1`, the z-score in experiment [1] was 0.0559; in experiment [2], 1.35 (inactive); in experiment [3], -2.23 (inactive); in [5], 1.03 (inactive); in experiment [6], 0.0628 (inactive); in experiment [7] it was -0.824 (inactive). Also, the z-score in experiment [8] is -0.254 (inactive); in experiment [9] it was -3.1. In addition, the figures for the composite z-score in [4] and in experiment [10] were 0.13 (inactive) and 0.25, respectively.

`COC(=O)[C@H](C)NC(=O)CCC1CC(OC(=O)NCc2cccc3ccccc23)CC2(CCCC(COC(=O)NCCc3ccc(Cl)cc3)O2)O1` (stereo not given in full): the z-score was 0.788 in [1]; -0.0765 (inactive) in experiment [2]; 0.319 (inactive) in experiment [3]; -0.61 (inactive) in experiment [5]; -0.425 (inactive) in experiment [6]; -0.0798 (inactive) in experiment [7]. In addition, the z-score is 0.687 (inactive) in experiment [8] and 0.413 in experiment [9]. Further, the composite z-score in experiment [4] is -0.473 (inactive); in experiment [10] it was -0.0718.

Regarding `c1ccc(C2NCCc3c2[nH]c2ccccc32)cc1` (stereo not given), the z-score was 0.278 in experiment [1]; -2.91 (inactive) in [2]; -0.104 (inactive) in experiment [3]; 0.107 (inactive) in experiment [5]; -0.104 (inactive) in experiment [6]; -0.832 (inactive) in [7]. Besides, the z-score in experiment [8] was -1.79 (inactive); in [9], -0.326. Moreover, the composite z-score is -11 (active) in experiment [4] and 0.0043 in [10].

Consider `CS(=O)(=O)CCOC(=O)C1=CC(CCCO)=CC(c2cccs2)N(Cc2cccc(OC(F)(F)F)c2)C=C1C(=O)OCCS(C)(=O)=O` (stereo not given), for which the z-score was -0.746 in experiment [1]; -3.44 (inactive) in experiment [2]; -1.21 (inactive) in [3]; 1.52 (inactive) in [5]; 0.0788 (inactive) in experiment [6]; 0.596 (inactive) in experiment [7]. In addition, the z-score was -0.0926 (inactive) in experiment [8] and -0.96 in experiment [9]. The composite z-score was -0.407 (inactive) in experiment [4] and -0.268 in experiment [10].

Consider `CC(C)NC(=O)[C@@H]1c2ccccc2C(=O)N(CC23CC4CC(CC(C4)C2)C3)[C@H]1c1ccc(CO)cc1`, for which the z-score in [1] was 0.64; in experiment [2], -1.23 (inactive); in experiment [3], 0.955 (inactive); in experiment [5] it was 0.553 (inactive); in experiment [6], -1.52 (inactive); in experiment [7], 0.765 (inactive). For the same molecule, the z-score in experiment [8] is 1.59 (inactive); in experiment [9], 0.834. For the same molecule, the composite z-score in experiment [4] was 0.61 (inactive); in experiment [10], -0.0172.
